Source: PubChem BioAssay (National Center for Advancing Translational Sciences (NCATS))
NS1 function inh: qHTS Assay for Inhibitors of Influenza NS1 Protein Function | Potency, µM (doses to about 46.1 µM) | actives 0.4% (n = 270,000); calls by dose curve; also: actives are rising curves; nearly all actives have a fitted effect of over 50% in size
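Recovery from NS1-induced slow growth read by OD600 in budding yeast switched to galactose assay medium (pH 6.0, -URA) at 1:100 dilution. Compound 23 nl per well; the matching strain lacking NS1 serves as control.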
Shiga inhibitor: A qHTS for Small Molecule Inhibitors of Shiga Toxin | Vero cells, Shiga toxin protein synthesis inhibition reporter | inhibition, % at 38.7 µM | actives 9.2% (n = 290,000) | AID 2315, 2010; in the data active = inhibition mostly above about 28%, no sharp cut-off; inactive = mostly below about 43%
Pf growth 96h: Primary qHTS for delayed death inhibitors of the malarial parasite plastid, 96 hour incubation | actives 6.9% (n = 320,000) | Potency, µM (highest dose often 28.7 µM), most hits filed as inhibitors | P. falciparum luciferase reporter growth, 96 h
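Delayed-death screen, second-generation endpoint: infected erythrocytes, 2% hematocrit, 0.05% parasitemia final; 96 hours at 37 C, 5% CO2; luciferase detection reagent; luminescence decrease equals reduced growth.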
Cycloheximide cs: Cycloheximide Counterscreen for Small Molecule Inhibitors of Shiga Toxin | cell reporter, cycloheximide protein synthesis inhibition counterscreen | max response, % | actives 12% (n = 300,000) | AID 2314, 2010; in the data active = max response mostly above about 13%, no sharp cut-off; inactive = mostly below about 14%; also: read at 38.3 µM for the half of the compounds with a filed dose
Pf growth 48h: Primary qHTS for delayed death inhibitors of the malarial parasite plastid, 48 hour incubation; P. falciparum luciferase growth in erythrocytes, 48 h; Potency, µM (top dose mostly 28.7 µM), most hits filed as inhibitors; actives 5.9% (n = 310,000); AID 504832, 2011
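Luminescence readout; reporter = integrated firefly luciferase in P. falciparum. RBC culture at 2% hematocrit, 0.1% parasitemia final, 37 C/5% CO2; decreased signal taken as growth inhibition.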
Large screens that a line does not name were inactive. Compounds with a hit are over-represented: about 21% of the library has one in this group of screens. Unless noted, calls follow the shape of the dose curve; as a rule, active = well fitted inhibition curve with a large enough effect; inconclusive = small, poorly fitted or top-dose-only effect, or another doubt; inactive = no such curve, though single readings can be large or run the other way.

CCOc1ccc2nc(NC(=O)CN3C(=O)NC4(CCCC4)C3=O)sc2c1	none (no result: NS1 function inh, Shiga inhibitor, Cycloheximide cs)
CCCCS(=O)(=O)N1CCN(S(=O)(=O)c2ccc(Cl)s2)CC1	none
CCCS(=O)(=O)c1nc(S(=O)(=O)c2ccc(C)cc2)c(N2CCC(O)CC2)s1	none
COc1ccc2cc3cc(C(=O)NCC4CCCO4)oc3nc2c1 (centres undefined)	Shiga inhibitor 46, Pf growth 48h inconclusive
O=C(Cc1ccc([N+](=O)[O-])cc1)c1ccc(O)cc1O	Shiga inhibitor 61, Cycloheximide cs 16
Cc1ccc(C#CC[N+](C)(C)CC#Cc2ccccc2)cc1	Pf growth 96h 5.86µM, Pf growth 48h 2.33µM
COc1cc(C#Cc2c(-c3cncn3C)n(C)c3ccc(-c4cnc(OC)nc4)cc23)cc(OC)c1	Pf growth 96h 2.6µM, Pf growth 48h inconclusive (no result: NS1 function inh, Shiga inhibitor, Cycloheximide cs)
O=C1c2ccccc2S(=O)(=O)N1CC(O)COc1ccc(Br)cc1 (centres undefined)	Cycloheximide cs 28
Nc1cc(-c2ccc(OC(F)(F)F)cc2)nn1-c1ccc(Cl)c(Cl)c1	none
COc1ccccc1N1C(=O)NC(=O)/C(=C\c2cnn(-c3ccccc3)c2)C1=O	Shiga inhibitor 47.5 (no result: NS1 function inh)
CCN(CC)CCNC(=O)c1cc(-c2cccnc2)nc2ccc(S(=O)(=O)N3CCC(C)CC3)cc12	Pf growth 96h 13.1µM, Pf growth 48h inconclusive
Cc1ccc(C)c(NC(=O)c2sc(Cl)nc2C)c1	Pf growth 48h inconclusive
O=C(Cc1ccc2c(c1)OCCO2)c1c(O)cc(O)cc1O	Shiga inhibitor 57, Cycloheximide cs 32
Cn1c(=O)oc2cc(S(=O)(=O)Nc3ccc4c(c3)OCCO4)ccc21	Pf growth 48h inconclusive
C=CCNC(=O)Nc1ccc2nc(C)sc2c1	Pf growth 96h inconclusive
CC(=O)N1CCSc2ccc(S(=O)(=O)NCc3ccc(F)cc3)cc21	none
CC(Sc1nncs1)C(=O)Nc1ccc(Cl)cn1 (centres undefined)	none
NS(=O)(=O)c1cc2c(cc1Cl)NC(Cc1ccccc1)NS2(=O)=O (centres undefined)	Pf growth 96h inconclusive
Cc1ccc(-c2noc(CN3CCC(C(N)=O)CC3)n2)cc1	Shiga inhibitor 84.1, Cycloheximide cs 41.2
O=C(CCc1ccccc1)Nc1ccc2c(c1)OCCO2	Shiga inhibitor 67, Cycloheximide cs 48
O=C(O)CCCC(=O)Nc1cccc(-c2nc3ccccc3[nH]2)c1	none
CCCc1ccc2oc(C(=O)NCCCN3CCOCC3)c(C)c2c1	Shiga inhibitor 67.2, Pf growth 96h inconclusive, Cycloheximide cs 50.3
COc1ccc(-c2cc3nc4c(c(=O)n3[nH]2)CCC4)cc1	NS1 function inh inconclusive, Cycloheximide cs 21, Pf growth 48h inconclusive
O=C(CCCOc1ccccc1)Nc1ccc2c(c1)OCCO2	Cycloheximide cs 48
CCN(CCNC(=O)C1CCN(S(=O)(=O)c2cccc3cccnc23)CC1)c1ccccc1	NS1 function inh inconclusive, Pf growth 48h 6.57µM
C/C(=N\NC(=O)COc1ccccc1-c1ccccc1)c1ccccn1	Pf growth 96h inconclusive, Pf growth 48h 2.1µM (no result: NS1 function inh)
Cc1ccc(-c2cc(C(=O)NCCc3ccc(S(N)(=O)=O)cc3)c3ccccc3n2)cc1	Pf growth 96h inconclusive, Cycloheximide cs 17, Pf growth 48h inconclusive
C/C(=N\NC(=O)CSCc1ccccc1Cl)c1cc(O)ccc1O	Shiga inhibitor 40.0, Cycloheximide cs 22.6, Pf growth 48h inconclusive
NCC(=O)N[C@@H](CCCN=C(N)N)C(=O)NCC(=O)N[C@@H](CCC(=O)O)C(=O)N[C@@H](CO)C(=O)O	none (no result: NS1 function inh, Pf growth 96h, Pf growth 48h)
CCCS(=O)(=O)c1c(S(=O)(=O)CCC)c2c(N)cccn2c1C(=O)c1ccc(OC)cc1	Pf growth 48h inconclusive
CC(C)(C)c1ccc(-c2nc(C#N)c(NCc3cccnc3)o2)cc1	Pf growth 96h inconclusive, Cycloheximide cs 32.4 (no result: Pf growth 48h)
CC1=NC(=O)C(N=Nc2ccccc2C(=O)O)N1c1ccccc1 (centres undefined)	Pf growth 96h 4.7µM
COc1ccc(CN2C(=NC(=O)c3ccccc3)SC3CS(=O)(=O)CC32)cc1 (centres undefined)	none
CCS(=O)(=O)c1ccc2oc(Nc3ccccc3C)nc2c1	Shiga inhibitor 69, Cycloheximide cs 54
O=C(Nc1sc2c(c1C(=O)NCCO)CCCC2)c1ccco1	none
Cc1cccc(S(=O)(=O)N2CCCc3ccccc32)c1	none
O=C(NCCCN1CCCC1=O)Nc1cc(Cl)ccc1Cl	none
COc1ccc(C(=O)Cc2ccc3c(c2)OCO3)c(O)c1	NS1 function inh inconclusive, Shiga inhibitor active, Cycloheximide cs 101
CC1CCN(S(=O)(=O)c2nnc(NC(=O)c3ccccc3Br)s2)CC1	none
CCc1ccc2nc(/N=C(\N)NC(=O)c3ccccc3)nc(C)c2c1	Pf growth 96h 10µM, Pf growth 48h 9.3µM
O=C(/C=C/c1ccc(Br)cc1)c1ccc(NC(=O)c2ccco2)cc1	Cycloheximide cs 27.1
O=C(CS(=O)(=O)c1ccccc1)NCc1ccc(Cl)cc1	Pf growth 96h inconclusive
COc1ccccc1NC(=O)c1c(C)nn(-c2ccccc2)c1Cl	Cycloheximide cs 14
CC(C)C[C@H](NC(=O)[C@H](Cc1ccccc1)NC(=O)[C@H](Cc1ccccc1)NC(=O)[C@@H](N)CO)C(=O)N[C@@H](CCCN=C(N)N)C(=O)N[C@@H](CC(N)=O)C(=O)O	none (no result: NS1 function inh, Pf growth 96h, Pf growth 48h)
Cc1ccc(-c2c(C(=O)N/N=C/c3ccc4c(c3)OCO4)nnn2-c2nonc2N)cc1	Pf growth 96h inconclusive, Pf growth 48h inconclusive
CCCCCCCOC1(c2ccccc2)OC(=O)c2ccccc21 (centres undefined)	Pf growth 96h 6.6µM, Pf growth 48h inconclusive
CCCc1ccc2oc(C(=O)NCc3nnc(C)o3)c(C)c2c1	Shiga inhibitor 97.2, Cycloheximide cs 44.7
O=C(CCC(=O)Nc1ccccc1Cl)NN=C1CCCC1	none
O=C(Nc1ccc(N2CCOCC2)cc1)c1nc2ccccc2s1	Shiga inhibitor 91, Cycloheximide cs 54
O=C(O)c1cc(OCc2ccccc2)cc(OCc2ccccc2)c1	none
CCOc1ccc(C(=O)N2CCN(Cc3ccccc3)CC2)cc1	Pf growth 96h inconclusive
CC(=O)Oc1ccc2c(=O)c(-c3nc4ccccc4s3)coc2c1	Shiga inhibitor 95, Cycloheximide cs 60 (no result: NS1 function inh)
Cc1ccc(CN(C(=O)c2ccco2)C(C(=O)NC2CCCC2)c2cccnc2)cc1 (centres undefined)	Pf growth 48h inconclusive
O=C(CCc1ccccc1)Nc1ccc2c(c1)C(=O)OC2	Cycloheximide cs 10
c1ccc(-c2noc(CN3CCc4sccc4C3)n2)cc1	Pf growth 96h inconclusive, Cycloheximide cs 18.2
CC(=O)N(Cc1cc2cc(C)ccc2[nH]c1=O)c1cccc(C)c1C	Pf growth 96h 9.3µM (no result: Shiga inhibitor)
O=C(C/C=N\OCc1ccc([N+](=O)[O-])cc1)Nc1ccc(Br)cc1	none
Cc1ccc(N2CCN(C(=S)c3ccc(-c4cccc([N+](=O)[O-])c4)o3)CC2)cc1	none
